Source: PubChem BioAssay
The source made the active and inactive calls.

Assay: PSAC antagonists in infected red cells, primary screen, cell-based, P. falciparum Indochina, OD700, 1 h (AID 1154)
Conditions: P. falciparum Indochina infected RBC osmotic lysis, higher = more signal, called active from +8 up or from −8 down

z-score, inactive:
COc1ccc(C(=O)O[C@H]2CC[C@]3(C)C4=C(CCC3C2(C)C)[C@]2(C)CC[C@H]([C@H](C)CCCC(C)C)[C@@]2(C)CC4)cc1 (some centres not stated) -0.44
O=C1c2ccccc2[C@@]2(Cc3ccccc3N(CCN3CCOCC3)C2=O)[C@H](c2ccc(CO)cc2)N1Cc1ccccc1 0.884
CC[C@@H]1C=C(C(=O)O)[C@H](c2ccco2)N1S(=O)(=O)c1ccc(C)cc1 1.96
O=C1OCCC/C=C\[C@H]2OC34C=CCN(CCN5CCOCC5)C(=O)[C@H]3N(CCCO)C(=O)[C@@H]4C12 (some centres not stated) 2.38
COC(=O)[C@@]1(Cc2ccccc2)[C@H]2c3cc(C(=O)N4CCCC4)n(Cc4nc5ccccc5[nH]4)c3C[C@H]2CN1C(=O)c1ccccc1 3.2
CC(C)c1ccc(NN2C(C(O)C(c3ccccc3)c3ccccc3)C=CC3C(=O)N(c4ccccc4)C(=O)C32)cc1 (configuration not stated) 0.363
NC(=O)[C@@H]1[C@H]2C(=O)O[C@H](c3ccccc3)[C@H](c3ccccc3)N2[C@H](c2ccc(O)cc2)[C@@]12C(=O)Nc1ccc(C#CC3(O)CCCCCC3)cc12 2.28
CCOC(=O)C[C@H]1[C@H](OC(=O)Cc2ccc3c(c2)OCO3)[C@@H](NC(=O)c2ccc3ccccc3c2)c2cc(OCCCO)ccc2N1C(=O)c1ccccc1 4.03
COC(=O)c1c(CC[C@@H](CO)NC(=O)N[C@@H](C)Cn2cc(C3(O)CCCCC3)nn2)oc(C(C)=O)c1C(=O)OC 5.47
O=C1C2C=CC(C(O)c3ccc(F)cc3)N(Nc3ccccc3F)C2C(=O)N1c1ccccc1 (configuration not stated) 6.83
COCCOC(=O)N1C(=O)[C@@]2(c3cc(C#CCNC(N)=O)ccc31)[C@H](C(=O)NC[C@H](O)c1ccccc1)[C@H]1C(=O)O[C@H](c3ccccc3)[C@H](c3ccccc3)N1[C@@H]2c1ccccc1OCCO 2.05
COc1ccc([C@H]2C[C@H]3C(Br)=C[C@@H]2C(=O)[C@]32CO2)cc1 1.27
C=CCOC(=O)[C@@H]1[C@H]2C(=O)O[C@H](c3ccccc3)[C@H](c3ccccc3)N2[C@H](c2ccc(OCCOC(=O)[C@@H]3C[C@@H]4C(=O)N[C@@H](Cc5ccccc5)C(=O)N4[C@@H]3c3ccc(O)cc3)cc2)[C@@]12C(=O)Nc1ccc(I)cc12 2.33
O=C1OCC=C[C@H]2OC34C=CCN(c5ccc6ccccc6c5)C(=O)[C@H]3N(CCCCCCO)C(=O)[C@@H]4[C@@H]12 (some centres not stated) 3.18
O=C1OCCC/C=C\[C@H]2OC34C=CCN(Cn5nnc6ccccc65)C(=O)[C@H]3N(CCO)C(=O)[C@@H]4C12 (some centres not stated) 1.55
COc1cc2c(cc1OC)CN(C(=O)[C@H]1[C@@H]3C(=O)O[C@@H](c4ccccc4)[C@@H](c4ccccc4)N3[C@@H](c3ccc(O)cc3)[C@]13C(=O)Nc1ccc(C#CC4=CCCCC4)cc13)CC2 0.924
Cc1ccc(S[C@]2(C(=O)NCC(C)C)CC(=O)N(Cc3cc(C(F)(F)F)cc(C(F)(F)F)c3)[C@@H]2c2ccc(CO)cc2I)cc1 2.53
CCCC[C@@H]1C[C@H]1[C@@H](NC(=O)c1ccco1)c1ccc(C(=O)OC)cc1 1.59
O=C1O[C@H](c2ccccc2)[C@H](c2ccccc2)N2[C@H]1[C@@H](C(=O)O)[C@]1(C(=O)Nc3ccc(C#CC4=CCCCC4)cc31)[C@H]2c1ccccc1OCCO -1.84

z-score, active:
COc1ccc(C(=O)Nc2ccc(CN3C(=O)[C@@]4(O[C@@H](CCn5cc([C@H](O)c6ccccc6)nn5)[C@H]([Si](C)(C)c5ccc(OC)cc5)[C@H]4C)c4ccccc43)cc2)cc1 19.8
C#CCN(Cc1ccccc1Br)C(/C=C/c1ccccc1)CO (configuration not stated) 12.5
O=C1C2C=CC(C(O)c3c(F)cccc3Cl)N(Nc3ccccc3)C2C(=O)N1c1ccccc1 (configuration not stated) 18.7
CN(C)C(=O)[C@]1(Cc2ccccc2N=[N+]=[N-])N=C(c2ccc(OCCCO)cc2)O[C@@H]1c1ccccc1 30.2
O=C(c1ccccc1)N1Cc2ccccc2[C@@H]2OC(c3ccc(OCCCO)cc3)=N[C@]2(Cc2ccccc2)C1=O 10.8
C=C(COC)/C(=C/C[C@H](OC(=O)c1ccncc1)c1ccc(OCCO)cc1)c1cnc2ccccc2c1 20
[N-]=[N+]=Nc1ccccc1C[C@]1(C(N)=O)N=C(c2ccc(OCCCO)cc2)O[C@H]1c1ccccc1 19.8
CC(=O)N1Cc2ccccc2C[C@@]2(COC(c3ccc(OCCCO)cc3)=N2)C1=O 28.1
